Hits are enriched below; roughly 4% of the tested compounds scored in any of these assays.
Gli-Sufu block: Gli-Sufu pathway antagonism. Sufu-KO-LIGHT fibroblasts, Gli luciferase reporter luminescence. inhibition, % at 5 µM. 0.74% of 340,000 active. AID 588413;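 active means inhibition above about 55%, limit read from the data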
697 NFkB inh: inhibitors of the PMA/ionomycin-induced NF-kB reporter in 697 B cells; inhibition, % at 4 µM; 0.33% of 330,000 active; AID 435022; 697 B-cell NF-kB luciferase reporter, 16 h; in the data active means inhibition above about 35%
Beta cell apopt: blocks beta cell apoptosis; INS-1E cytokine-induced death, ATP luminescence, 48 h; percent of positive-control rescue, neutral wells zero; protection from apoptosis, % (no concentration beside the values); 0.8% of 300,000 active;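 active means Every replicate reaches about 75%, or at least half do and their mean reaches it too, limit read from the data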;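 further: higher means more ATP so stronger rescue from cytokine killing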
Mdm2 MdmX PPI: disrupts the human Mdm2-MdmX interaction | O15151+Q00987 | SaOS-2 split-luciferase Mdm2/MdmX complementation, luminescence | inhibition, % at 8 µM | 3% of 330,000 active;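 active means inhibition of at least 50% at 8 µM in the primary screen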
Jurkat NFkB inh: inhibitors of the PMA/ionomycin-induced NF-kB reporter in Jurkat cells | inhibition, % at 4 µM | 0.53% of 330,000 active | PMA/ionomycin-induced NF-kB luciferase reporter, luminescence; in the data active means inhibition above about 50%
Jurkat NFkB conf: inhibitors of the PMA/ionomycin-induced NF-kB reporter in Jurkat cells, retest | inhibition, % at 4 µM | Jurkat NF-kB luciferase, 16 h | 27% of 2,700 active | shares compounds with Jurkat NFkB inh;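 active means inhibition reaching about 45% at 4 µM in either replicate, limit read from the data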
Large screens that a line does not name were inactive (follow-up assays come after a bar, where shown).

Cc1oc(-c2ccc(Cl)cc2)nc1CS(=O)CC(=O)NCCCN1CCCC(C)C1 (configuration not stated)	none
COc1ccc(-c2nc3cc([N+](=O)[O-])ccc3o2)cc1	none | Jurkat NFkB conf inactive
Cn1cccc1C(=O)C(=O)Nc1ccc(Cl)cc1	none
CCSc1ccc(-c2ccc(C)cc2)nn1	none (no result: 697 NFkB inh, Beta cell apopt, Mdm2 MdmX PPI, Jurkat NFkB inh)
CCC1(C)Cc2ccccc2-c2nc(SCC(N)=O)[nH]c(=O)c21 (configuration not stated)	none (no result: Gli-Sufu block, Beta cell apopt)
CN(C)c1ccc(C(=O)OCC(=O)c2cccs2)cc1	none | Jurkat NFkB conf inactive
CCOc1ccc2nc(N3CCCCCC3)sc2c1	none | Jurkat NFkB conf inactive
COc1cc(/C=N/O)ccc1OCc1ccc(Cl)cc1	none (no result: Gli-Sufu block) | Jurkat NFkB conf inactive
COc1ccc(CN(C)Cc2c(O)ccc3ccccc23)cc1	none
COc1ccc(/C=C/C(=O)NCC(=O)N/N=C/c2cccs2)cc1	none
COc1ccc(Cl)cc1NC(=O)C(OC)c1ccccc1 (configuration not stated)	none
C=C1C(=O)O[C@H]2C[C@H]1[C@@H](OC(C)=O)C/C(C)=C/CC/C(C)=C\CC[C@]2(C)O	none (no result: 697 NFkB inh, Beta cell apopt, Mdm2 MdmX PPI, Jurkat NFkB inh)
CC(C)C(=O)N1CCN(c2ccccc2NC(=O)COc2ccc(C3CCCCC3)cc2)CC1	none
COc1ccccc1Cn1c(=S)[nH]c2cc(C(=O)NCC3CCCO3)ccc2c1=O (configuration not stated)	none
O=C(NC1CCCc2c1cnn2-c1cc(F)cc(F)c1)c1ccccn1 (configuration not stated)	none
C=CCNC(=O)c1cc(C(=O)C(C)c2ncc(C(F)(F)F)cc2Cl)c[nH]1 (configuration not stated)	none
COc1ccc(C2NN=C(c3ccc(C)cc3)S2)cc1 (configuration not stated)	none (no result: 697 NFkB inh, Mdm2 MdmX PPI, Jurkat NFkB inh)
CCN(CC)C(=O)c1ccc2c(=O)n(Cc3ccc4c(c3)OCO4)c(=S)[nH]c2c1	none
COc1ccc(OC)c(CNS(=O)(=O)c2cc(-c3cc(C)no3)ccc2OC)c1	none
CCOc1cccc(-c2nnc3n2N=C(c2cc(OC)ccc2OC)CS3)c1	Jurkat NFkB inh 53 | Jurkat NFkB conf 48
O=C(COC(=O)c1ccc(Br)cc1)NC(=O)NCc1ccccc1	none
COC(=O)c1c(-c2ccccc2)csc1NC(=O)c1ccco1	none | Jurkat NFkB conf inactive
C=CC[N+]1(CC#Cc2ccccc2)CCCC1	none
COc1ccc(N2CCN(C(=O)NCc3cccc(OC)c3)CC2)cc1	none
Cc1cc(NC(=S)N(CCN2CCCCC2)Cc2ccco2)ccc1Cl	none (no result: Beta cell apopt)
Cc1oc(-c2ccc(Cl)cc2)nc1CN1CCC(C(=O)NCCCN2CCOCC2)CC1	none
Cc1ccc(C2=NN3C(C2)c2ccccc2OC32C(=O)Nc3ccccc32)cc1 (configuration not stated)	none | Jurkat NFkB conf inactive
CC(C)(C)C(=O)Nc1nc(-c2ccccc2)ns1	none
O=C(c1cc(-c2ccc(Cl)cc2)on1)N1CCCCCC1	none | Jurkat NFkB conf inactive
CC#CC(=O)N1CCC(n2nccc2NC(=O)c2ccc3c(c2)OCO3)CC1	Jurkat NFkB inh 74 | Jurkat NFkB conf inactive
CC(=O)c1ccc(NC(=O)CCNC(=O)c2ccccc2Cl)cc1	none
C(=N\NC1=Nc2cccc3cccc1c23)/c1ccccc1	none | Jurkat NFkB conf inactive
Cc1cc(C(=O)CSc2nnc(N)s2)c(C)n1Cc1cccs1	none | Jurkat NFkB conf inactive
COc1ccccc1C(=O)Nc1ccc(N2CCCCC2)cc1	none | Jurkat NFkB conf inactive
O=C(Nc1nccs1)c1ccc2ccccc2c1	none (no result: Beta cell apopt) | Jurkat NFkB conf inactive
COc1ccc(S(=O)(=O)N2CCOCC2)cc1NC(=O)c1sccc1C	none
CCCCc1ccc(NC(=O)c2ccc(N(C)S(C)(=O)=O)cc2)cc1	Jurkat NFkB inh 50.1 | Jurkat NFkB conf 54.2
CCC(=O)N1CCN(c2ccc(NC(=O)c3ccc([N+](=O)[O-])o3)cc2Cl)CC1	none (no result: 697 NFkB inh, Beta cell apopt, Mdm2 MdmX PPI, Jurkat NFkB inh)
Cc1csc2c(NC3CCN(Cc4ccccc4)CC3)ncnc12	none (no result: Beta cell apopt)
COc1ccccc1C(=O)Nc1ccc(N2CCN(C(C)=O)CC2)cc1	none
CC(C)C(=O)NC(Nc1cc(C(F)(F)F)ccc1Cl)C(Cl)(Cl)Cl (configuration not stated)	none
Cn1cccc1C(=O)C(=O)Nc1cccc(Cl)c1Cl	none | Jurkat NFkB conf inactive
C=CCn1c(=O)c2ccccc2n2c(SCC(=O)NC(C)C)nnc12	none (no result: Beta cell apopt)
Cc1cc(C)cc(C(=O)Nc2ccc(N3CCCC3)cc2)c1	none | Jurkat NFkB conf inactive
COc1ccc([N+](=O)[O-])cc1NC(=O)Cc1noc2ccccc12	none
Cc1oc(-c2ccc(Cl)cc2)nc1CS(=O)CC(=O)NCCCN1CCN(Cc2ccccc2)CC1 (configuration not stated)	Jurkat NFkB inh 64.5 | Jurkat NFkB conf inactive
COC(=O)c1sc(N)c(C(=O)OC)c1CSc1nnc(-c2ccccc2Cl)n1C	none
O=C(N/N=C/c1cccs1)c1[nH]ncc1Br	none
C#CCOCCOCCOCCNc1nc(N2CCN(C(=O)[C@H](CCCCN)n3cc([C@@H](N)CO)nn3)CC2)nc(N2CCN(C(=O)[C@H](Cc3cc4ccccc4[nH]3)n3cc([C@@H](N)CC(C)C)nn3)CC2)n1	none (no result: Gli-Sufu block)
CCOC(=O)N1CCN(c2c(NCc3ccc(F)cc3)c(=O)c2=O)CC1	Jurkat NFkB inh 60.9 | Jurkat NFkB conf inactive
COc1cc(-c2cc(C(=O)Nc3ccc(O)cc3)c3ccccc3n2)cc(OC)c1OC	none
Fc1ccccc1/C=C1\CCCC2=C1NC(=S)NC2c1ccccc1F (configuration not stated)	none
COc1ccccc1NC(CC(=O)c1ccccc1)C(=O)OCC(=O)c1ccc(F)cc1 (configuration not stated)	none | Jurkat NFkB conf inactive
CN(CC(=O)Nc1c(Cl)cccc1Cl)C(=O)c1cc(-c2cccs2)nn1-c1ccccc1	none
O=C(Cn1ccc(C(F)(F)F)n1)N/N=C/c1ccc(N2CCOCC2)cc1	none (no result: Beta cell apopt)
COc1cc(N/N=C/c2ccc(N(C)C)cc2)ncn1	none | Jurkat NFkB conf inactive
Cc1cccc(/C=C/c2nc3ccccc3c(=O)[nH]2)c1	none
CCOC(=O)c1ccc(NC(=O)N2CCc3ccccc32)cc1	none | Jurkat NFkB conf inactive
CCN1CCN(Cc2ccc(NC(=O)c3cc(NC(=O)c4ccc5n[nH]nc5c4)cc(OC)c3)cc2C(F)(F)F)CC1	none
NC(=O)CC(NC(=O)Cc1ccc(Cl)cc1)c1ccc(NCC2CC2)c([N+](=O)[O-])c1 (configuration not stated)	none
N=c1ccn(Cc2cccc(Cl)c2)cc1	none
O=C(Cn1c(NCCO)nc2ccccc21)N1CCN(Cc2ccccc2)CC1	none
CCOC(=O)C1CCN(C(=O)c2cc(S(=O)(=O)N3CCCCCC3)ccc2OC)CC1	none
Cc1nc(N)sc1C(=O)N/N=C/c1ccccc1[N+](=O)[O-]	none (no result: Gli-Sufu block)
COc1ccc(NC(=O)c2ccc3ccccc3c2)cc1	none | Jurkat NFkB conf inactive
Nc1cnc(Nc2ccc(Br)cc2)nc1N	none
Cc1ccc(C)c(NC(=O)Cc2nc(CNCC(C)C)cs2)c1	none
NS(=O)(=O)c1ccc2nc(NC(=O)Nc3ccccc3F)sc2c1	none | Jurkat NFkB conf inactive
Cn1c(/C=C/c2ccccc2[N+](=O)[O-])nc2ccccc2c1=O	none
CCOc1ccc(C(=O)CCC(=O)N2CCN(c3ccc(O)cc3)CC2)cc1	none
COc1cccc(-c2cc(C(=O)NC3CCCC3)no2)c1	none | Jurkat NFkB conf inactive

Compound activity: PubChem, several laboratories
